Source: PubChem BioAssay (National Center for Advancing Translational Sciences (NCATS))
An excerpt weighted towards active compounds, which were near 14% of everything screened.
HCV inhibitor = qHTS Assay for Inhibitors of Hepatitis C Virus (HCV) | Huh7.5.1 HCVcc-Cre infection, luciferase reporter, 44 h | Potency, µM (doses to about 41.8 µM), most hits filed as inhibitors | hit rate 3.4% among 340,000 | AID 651820, 2012
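Cells (1,000/well) were plated 4 h before compound, then infected with HCVcc-Cre virus (~0.5 moi). After 44 h further culture, infection was read as luciferase luminescence following a 15 min substrate incubation at room temperature.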
Pf growth 48h = Primary qHTS for delayed death inhibitors of the malarial parasite plastid, 48 hour incubation. P. falciparum luciferase growth in erythrocytes, 48 h. Potency, µM (titrated, usually from 28.7 µM), usual class: inhibitors. hit rate 5.9% among 310,000. AID 504832, 2011
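Luciferase-expressing P. falciparum in infected erythrocytes (2% hematocrit, 0.1% parasitemia final) in RPMI 1640/0.5% Albumax were exposed to compound for 48 hours at 37 C, 5% CO2; growth read as luminescence.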
Pf growth 96h = Primary qHTS for delayed death inhibitors of the malarial parasite plastid, 96 hour incubation | P. falciparum luciferase reporter growth, 96 h | Potency, µM (highest dose often 28.7 µM), hits mostly inhibitors | hit rate 6.9% among 320,000
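Two-generation exposure (96 h) targets delayed-death phenotype. Reporter parasites carrying integrated firefly luciferase, in red cells at 2% hematocrit and 0.05% parasitemia final, kept at 37 C, 5% CO2; luminescence loss indicates inhibition.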
HCMV antiviral = qHTS Assay for inhibitors of the human cytomegalovirus (HCMV). HFF cells, HCMV-luciferase reporter, 72 h; stronger effect = lower value. activity change, negative = inhibition, % at 57.5 µM. hit rate 4.5% among 410,000; in the data active means activity change below about -60%; inconclusive means no clear call, values can overlap the other calls; inactive means above about -39%
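Compounds were evaluated in HFFs infected with an HCMV luciferase reporter virus (MOI 1 PFU/cell). Luciferase in lysates collected 72 h post infection served as the replication measure.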
Lassa entry inh = qHTS for Inhibitors of binding or entry into cells for Lassa Virus; Potency, µM (top dose mostly 37.9 µM), actives largely listed as inhibitors; hit rate 1.2% among 300,000; AID 540256, 2011; Lassa virus pseudotype entry inhibition, cell reporter; calls by dose curve; tested in HEK293 cells; further: nearly all actives have a fitted effect of over 50% in size
MARV entry inh = qHTS for inhibitors of binding or entry into cells for Marburg Virus. hit rate 1.8% among 300,000. Marburg virus pseudotyped entry inhibition, cell reporter. Potency, µM (doses to about 37.8 µM), most hits filed as inhibitors; calls by dose curve; tested in HEK293 cells
Hits are given with their value; i = inactive; ? = inconclusive; nt = no result shown; [ ] = another dose, or the depositor's remark. Unless noted, the call rests on the fitted dose curve; in most records, active means well fitted inhibition curve with a large enough effect; inconclusive means small, poorly fitted or top-dose-only effect, or another doubt; inactive means no such curve, though single readings can be large or run the other way.

SMILES | HCV inhibitor | Pf growth 48h | Pf growth 96h | HCMV antiviral | Lassa entry inh | MARV entry inh
COc1ccc(NC(=O)c2c(NC(=O)CNCc3ccco3)sc3c2CCC3)cc1 | i | 2.62µM | ? | i | i | i
O=C(COC(=O)c1cc(=O)[nH]c2ccccc12)NC(=O)c1ccccc1 | i | i | i | i | i | i
COc1cc(-c2cnc3c(NC=O)cc(-c4ccc(C)cc4)cn23)cc(OC)c1OC | nt | nt | nt | -76.1 | nt | nt
CCCCn1c(N)c(N(CCOC)C(=O)c2ccc(C)o2)c(=O)[nH]c1=O | i | i | i | i | i | i
COc1cc(NCCCn2cnc3c(OCc4ccccc4)ncnc32)cc(OC)c1OC | ? | nt | nt | i | nt | nt
COc1ccccc1NS(=O)(=O)c1cc(NC(=O)c2ccncc2)ccc1N1CCOCC1 | ? | ? | 14.7µM | i | i | i
Cn1c(CC(=O)c2ccc(Br)cc2)[n+](C)c2ccccc21 | i | 13µM | 0.74µM | ? | i | i
CCOC(=O)C1CCN(C(c2ccc(SC)cc2)c2c(O)cc(C)n(Cc3ccco3)c2=O)CC1 (stereo not given) | nt | nt | nt | i | i | nt
C[C@H](NC(=O)C1CCN(S(=O)(=O)c2ccccc2)CC1)C(=O)NCc1ccco1 | i | i | ? | i | nt | nt
C=CCN1c2ccccc2[C@]23CCC(=O)N(CC(=O)OC)C2=NC(C(=O)OC)=C(C(=O)OC)[C@H]13 | nt | nt | nt | nt | nt | i
O=C(COc1ccccc1)c1cn(Cc2ccccc2)c2ccccc12 | i | ? | i | -62.5 | i | ?
Cc1ccc(NC(=O)NCCN2CCCCC2)cc1C | i | i | 17µM | i | nt | nt
Cc1cc2n(n1)C(c1cccs1)Nc1ccccc1-2 (stereo not given) | 2.8µM | i | nt | i | i | i
COc1ccccc1C(=O)N/C(=N/c1nc(C)cc(C)n1)Nc1ccccc1 | 8.9µM | i | i | i | i | ?
Cc1sc(NC(=O)c2ccco2)nc1-c1ccccc1 | 14.1µM | i | i | i | ? | ?
CCOC(=O)[C@]12CCCC=C1N(CCc1ccc(OC)c(OC)c1)C(=O)[C@H](CC(=O)N1CCCCC1)C2 | nt | nt | nt | i | nt | nt
CCOC(=O)N1CCN(C(=O)C[C@@H]2C[C@@]3(C(=O)OCC)CCCC=C3N(Cc3ccc4c(c3)OCO4)C2=O)CC1 | nt | nt | nt | i | nt | nt
COc1ccc(C(C)C)cc1S(=O)(=O)Nc1cccnc1 | nt | nt | nt | i | nt | nt
Cc1ccc(NC(=O)c2ccc(S(=O)(=O)N3CC(C)CC(C)C3)cc2)cc1S(=O)(=O)N1CCOCC1 (stereo not given) | 7.9µM | nt | nt | ? | nt | nt
COc1cc(OC)c(NC(=O)CN(C)S(=O)(=O)c2ccc(-c3ccc(=O)[nH]n3)s2)cc1Cl | ? | 2.33µM | i | i | nt | nt
S=c1[nH]nc(COc2ccccc2)n1/N=C/c1ccc(Br)cc1 | i | i | i | i | nt | nt
CN(C)S(=O)(=O)c1ccc2[nH]cc(/C=C/c3nc4ccccc4c(=O)n3-c3ccccc3)c2c1 | ? | 9.28µM | ? | i | ? | i
CC(C)NC(=O)N1CCC(n2nccc2NC(=O)CCOc2ccccc2)CC1 | i | i | i | i | i | i
Cc1ccc([C@H]2C[C@@H](O)[C@H](n3cc(COC(=O)c4ccccc4)nn3)CN2C(=O)C2CCCCC2)cc1 | nt | nt | nt | i | ? | nt
CN(C)c1cc[n+](CC(=O)Nc2ccc(OC(F)F)cc2)cc1 | i | 2.3µM | 0.47µM | -65 | i | ?
SMILES | HCV inhibitor | Pf growth 48h | Pf growth 96h | HCMV antiviral | Lassa entry inh | MARV entry inh
O=C(COC(=O)C1CC(O)CN1S(=O)(=O)c1ccc(Cl)cc1)c1ccccc1 (stereo not given) | i | i | i | i | i | i
COC(=O)c1ccc(/C=C(\C#N)c2ccccn2)cc1 | i | i | i | i | nt | nt
COc1ccc(C(CC(=O)c2ccccc2)S(=O)(=O)c2ccc(C)cc2)cc1 (stereo not given) | ? | i | i | -105 | i | i
Cc1cc(C)n(-c2nc(SCCN(C)C)c3c4c(sc3n2)COC(C)(C)C4)n1 | 7.9µM | 1.9µM | 1.5µM | i | ? | ?
COc1ccc(-c2nc(S(=O)(=O)c3ccc(C)cc3)c(NCc3ccccc3)o2)cc1 | nt | nt | nt | i | ? | i
Cc1nn(CCC(=O)NCCc2ccccc2Cl)c(=O)c2nn(-c3ccccc3)c(C)c12 | i | ? | ? | -62 | nt | nt
Cc1c(C(=O)OC2CCCCCC2)[nH]c2c1C(=O)CC(c1ccccc1)C2 (stereo not given) | nt | nt | nt | i | i | i
COc1cc(/C=C(\C#N)c2nn(CCO)c(N)c2C#N)cc(OC)c1OC | ? | 7.38µM | i | i | i | ?
O=c1[nH]nc(SCCS(=O)(=O)c2ccc(F)cc2)n1-c1ccccc1 | i | ? | i | -79 | i | i
CCCCn1c(=O)n(-c2ccc(Br)cc2F)c(=O)c2c3c(sc21)CN(C(C)=O)CC3 | nt | nt | nt | i | nt | i
Cc1ccc(-c2cc(C(F)(F)F)n3nc(C(=O)Nc4sc5c(c4C#N)CCC(C)C5)cc3n2)cc1 (stereo not given) | nt | nt | nt | i | ? | i
CC[C@H](C)[C@@H](C(=O)NCCCCCCCCCCC(=O)N1CCN(C(=O)OC(C)(C)C)CC1)n1cc(CCCCN=C(NC(=O)OC(C)(C)C)NC(=O)OC(C)(C)C)nn1 | i | 1.2µM | 1.9µM | nt | nt | nt
COC(=O)c1c(C(=O)OC)c2c3ccccc3cc(-c3ccccc3)n2c1C(=O)OC | nt | nt | nt | nt | nt | i
c1ccc(-c2nnnc3ccccc23)cc1 | i | i | i | i | i | i
Cc1cccc(N2C(=O)C(CC(=O)Nc3ccc(F)cc3)N(C3CCCC3)C2=O)c1 (stereo not given) | nt | nt | nt | i | i | nt
CCc1cc(=O)oc2cc(C)cc(OCC(=O)N3CCC(C(=O)NC(C)C)(c4ccccc4)CC3)c12 | ? | 10.4µM | 10.4µM | i | ? | ?
N#C/C(=C\c1cn(CCOc2ccccc2)c2ccccc12)C(=O)NCC1CCCO1 (stereo not given) | ? | 9.3µM | ? | i | i | ?
COC(=O)CCC(=O)OC1(C)C(=O)C2=CN(CCCOC(C)C)C(c3ccc(OC)cc3)=CC2=C(Br)C1=O (stereo not given) | i | ? | 11.7µM | nt | nt | nt
COc1ccccc1N1CCN(C(CNC(=O)c2ccc3c(c2)OCO3)c2cccnc2)CC1 (stereo not given) | 11µM | ? | i | i | i | i
COC1=C[C@H](C(=O)NCCNC(C)=O)[C@@]2(C)Cc3ccccc3[C@@H]2CC1=O | nt | nt | nt | nt | ? | i
Cc1nn(-c2ccccc2)c2[nH]c(=O)c(CNc3ccc4c(c3)OCCO4)cc12 | i | i | i[5.75 µM] | i | ? | i
COc1ccc(/C=C/C(=O)C2C(=O)C=C(C)OC2=O)cc1O (stereo not given) | i | ? | ? | -77 | i | i
Cc1nn(CCc2nc(-c3ccco3)cs2)c2[nH]c(=O)cc(C(F)(F)F)c12 | i | nt | 9.28µM | i | i | i
O=c1c2cnn(-c3ccc(F)cc3)c2ncn1Cc1cccnc1 | i | i | i | i | i | i
COC(=O)c1sccc1NC(=O)c1cc(-c2cccc(C)c2)nc2ccccc12 | i | 9.28µM | i | i | i | i
SMILES | HCV inhibitor | Pf growth 48h | Pf growth 96h | HCMV antiviral | Lassa entry inh | MARV entry inh
OC(c1ccccc1)c1ccncc1 (stereo not given) | i | i | i | i | nt | nt
Cc1cc(NC(=O)c2ccc(Cl)cc2Cl)no1 | i | i | 3.7µM | i | nt | nt
O=C1CSC(c2cccnc2)N1c1ccccc1 (stereo not given) | i | i | i | i | nt | nt
COc1ccc(CCNC(=O)c2cc3c(=O)n(C)c4ccccc4c3s2)cc1OC | nt | nt | nt | i | i | i
O=C(C1CCN(S(=O)(=O)c2ccccc2)CC1)N(CCc1ccccc1)Cc1ccco1 | ? | 13.1µM | i | i | ? | ?
CCCc1c(C(=O)N/N=C(\C)c2ccc(O)cc2)nnn1-c1nonc1N | i | i | i | ? | nt | nt
OC(C1=CC(=Cc2ccncc2)c2ccccc21)c1ccncc1 (stereo not given) | 11.2µM | nt | nt | i | i | ?
